VACV Venus inh: qHTS for Stage-Specific Inhibitors of Vaccinia Orthopoxvirus: Venus Reporter Primary qHTS; Vaccinia virus Venus reporter expression, fluorescence; Potency, µM (highest dose often 36.5 µM), usual class: inhibitors; actives 0.46% (n = 330,000); AID 720580, 2013; calls by dose curve; tested in A549 cells; also: nearly all actives have a fitted effect of over 30% in size
LASV entry inh: qHTS for Inhibitors of binding or entry into cells for Lassa Virus; actives 1.2% (n = 300,000); Potency, µM (doses to about 37.9 µM), actives largely listed as inhibitors; Lassa virus pseudotype entry inhibition, cell reporter; calls by dose curve; tested in HEK293 cells; also: nearly all actives have a fitted effect of over 50% in size
FMDV antiviral: High Throughput Screening for Foot and Mouth Disease Virus Antivirals; AID 1159524, 2015; Potency, µM (highest dose often 57.9 µM), most hits filed as inhibitors; FMDV antiviral cell-based qHTS; actives 1.2% (n = 410,000); calls by dose curve; tested in HEK293T cells; also: read-out not given here; nearly all actives have a fitted effect of over 45% in size
VACV mCherry inh: qHTS for Stage-Specific Inhibitors of Vaccinia Orthopoxvirus: mCherry Reporter Primary qHTS. Vaccinia virus mCherry reporter infection, fluorescence. Potency, µM (titrated, usually from 36.5 µM), hits mostly inhibitors. actives 0.63% (n = 310,000); calls by dose curve; tested in A549 cells; also: nearly all actives have a fitted effect of over 35% in size
HCMV antiviral: qHTS Assay for inhibitors of the human cytomegalovirus (HCMV) | HFF cells, HCMV-luciferase reporter, 72 h; stronger effect = lower value | actives 4.5% (n = 410,000) | AID 1259415, 2018 | activity change, negative = inhibition, % at 57.5 µM; in the data active = activity change below about -60%; inconclusive = no clear call, values can overlap the other calls; inactive = above about -39%
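Screen run at 2 compound doses on HFFs infected with reporter HCMV, MOI 1 PFU/cell. Luciferase activity from cell lysates at 72 h post infection gave inhibition relative to buffer-only and Salinomycin wells.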
MARV entry inh: qHTS for inhibitors of binding or entry into cells for Marburg Virus; Potency, µM (top dose mostly 37.8 µM), hits mostly inhibitors; AID 540276, 2011; actives 1.8% (n = 300,000); Marburg virus pseudotyped entry inhibition, cell reporter; calls by dose curve; tested in HEK293 cells
Numbers stand for hits; – = inactive; ? = inconclusive; · = no result shown; + = active, no number. An excerpt weighted towards active compounds, which were near 6.5% of everything screened.

SMILES | VACV Venus inh | LASV entry inh | FMDV antiviral | VACV mCherry inh | HCMV antiviral | MARV entry inh
CCCCn1c(N)c(N(CCOC)C(=O)C2CCN(S(=O)(=O)c3ccc(Cl)cc3)CC2)c(=O)[nH]c1=O | – | ? | – | – | -70.0 | ?
CCCn1c(C)cc(C(=O)CN2C(=O)c3ccccc3S2(=O)=O)c1C | – | · | ? | – | -86 | ·
COc1ccc(-c2csc(=Nc3ccccc3)n2CCO)cc1 | – | – | 25µM | – | -62 | ?
CCCNS(=O)(=O)c1ccc(CCC(=O)N2CCN(c3ccc(F)cc3)CC2)cc1 | – | – | ? | – | -65 | –
CCN1CCN(c2ncnc3scc(-c4ccc(C)c(C)c4)c23)CC1 | – | – | – | – | -67 | ?
COC(=O)c1cc2oc(C)cc2n1CC(=O)Nc1ccc(C(C)C)cc1 | – | · | – | – | – | ?
COc1ccc(CN2CCN(Cc3ccc(Br)cc3)CC2)c(OC)c1OC | · | · | ? | · | -68 | ·
CN1CCN(c2ncnc3c2cnn3C)CC1 | · | · | – | · | – | ·
O=C(Nc1ccc(S(=O)(=O)N2CCCC2)cc1)c1cccs1 | ? | ? | – | – | ? | –
O=C(Nc1cccc(F)c1)[C@H](CSCc1ccccc1)N1Cc2ccccc2C1=O | – | – | – | – | – | ?
COc1ccc(CCNC(=O)c2ccc(CS(=O)(=O)Cc3ccc(C)cc3)o2)cc1OC | – | · | – | – | ? | ·
O=C1CCC[C@H]2[C@@H](Cc3ccccc3)[C@@H](NS(=O)(=O)c3ccc(Cl)cc3)CC[C@]23CCCN13 | · | · | · | · | -92 | ·
O=C(NCc1ccccc1)C(c1ccc(F)cc1)N(Cc1cccs1)C(=O)c1cnccn1 (stereo unspecified) | – | – | – | – | – | –
Cc1ccc(OC(C)C(=O)Nc2nonc2-c2ccc(Br)cc2)cc1C (stereo unspecified) | – | – | ? | – | – | –
CN(c1ccc(C(=O)NCCSC(C)(C)C)cc1)S(=O)(=O)c1ccccc1 | – | 23µM | – | – | – | –
N#CCCn1cc(/C=C2\NC(=S)N(c3ccccc3)C2=O)c(-c2ccc(F)cc2)n1 | – | – | – | ? | -63 | ?
Cc1ccc(S(=O)(=O)Nc2ccc3c(c2)OCCO3)cc1 | – | ? | – | – | – | –
Cc1sc2nc(SCC(=O)C(C)(C)C)n(Cc3ccco3)c(=O)c2c1C | · | 8.2µM | – | · | -98 | ?
CCOC(=O)[C@H]1[C@H]2COc3ccc(Cl)cc3[C@@H]2N2C(=O)CN(Cc3ccc(F)cc3)C(=O)[C@@]12C | – | · | – | – | – | ·
O=C(Nc1cccc(Cl)c1)N1CCN(Cc2ccccc2)CC1 | – | · | – | – | – | –
CC(C)n1cnc2c(Nc3cccc(Cl)c3)nc(NCCCO)nc21 | 10µM | · | – | ? | – | ·
O=c1[nH]c(CN2CCN(S(=O)(=O)/C=C/c3ccccc3)CC2)nc2cc(Cl)ccc12 | 11µM | ? | – | ? | – | ?
O=C(O)c1ccc(N/N=C/c2ccc(OC(=O)c3ccccc3Cl)cc2)cc1 | – | 0.71µM | 13µM | – | -68 | ?
COc1ccc(NS(=O)(=O)c2cc(NC(=O)c3cnccn3)ccc2N2CCCC2)cc1 | ? | – | – | – | ? | –
COc1ccc(CNCCC(c2ccc(C)cc2)c2ccco2)cc1 (stereo unspecified) | – | – | – | – | -77.9 | 28.2µM
SMILES | VACV Venus inh | LASV entry inh | FMDV antiviral | VACV mCherry inh | HCMV antiviral | MARV entry inh
CCOc1ccccc1C1C(C(=O)Nc2ccccc2)=C(C)Nc2nc(SCC(=O)c3ccc(C)cc3)nn21 (stereo unspecified) | – | – | – | – | -72 | ·
Cc1cc(NC(=O)CCC(=O)N(Cc2ccco2)C(C(=O)NC2CCCC2)c2ccc(F)cc2)no1 (stereo unspecified) | – | – | – | – | -63 | ?
CCCCCOc1ccc(/C=C/c2c([N+](=O)[O-])c(=O)n(C)c(=O)n2C)cc1 | – | – | ? | – | -94 | ?
CC1=NN(c2ccccc2)C(=O)/C1=C\C=C1\N(C)c2ccccc2C1(C)C | – | – | ? | – | – | –
CCCCn1c(N)c(N(CCOC)C(=O)CSCc2ccccc2C)c(=O)[nH]c1=O | – | – | – | – | -96.8 | –
COc1ccc2c(CNCc3cccs3)c(C(=O)O)n(Cc3ccccc3C)c2c1 | – | – | – | – | – | ·
Cc1ccsc1CCN1C(=O)N(c2ccc(F)cc2)C(=O)C1CC(=O)Nc1ccccc1 (stereo unspecified) | – | – | – | – | – | ?
CC(=O)N1c2c(cc(Br)cc2S(=O)(=O)NCc2cccnc2)CC1C (stereo unspecified) | · | – | – | · | – | –
CCCN1C(=O)CC[C@@H](S(=O)(=O)c2ccccc2)[C@@H]1c1ccc(OC)cc1 | · | · | · | · | – | ·
C=CCOC(=O)N[C@@H](c1coc2ccccc2c1=O)[C@@H](C)C=CCC(=O)OC | · | · | · | · | · | –
CCCc1ccc(-c2ccc(C(=O)O)cc2)nc1 | – | 12µM | · | – | – | ?
Cc1ccc(Cn2nc(C)c(NC(=O)c3cc(-c4ccc5c(c4)OCO5)on3)c2C)cc1 | ? | – | – | ? | -60.3 | ?
CC(=O)c1ccc(OCC(O)CN2CCN(CCN3C(=O)c4cccc5cccc(c45)C3=O)CC2)cc1 (stereo unspecified) | ? | ? | ? | ? | -84 | ?
Cc1ccc(C2C=C(c3ccc(F)cc3)Nc3nc(CCCO)nn32)cc1 (stereo unspecified) | – | – | – | – | – | –
CC(O)C1C=CC=CC(=O)OC2CC3OC4C5OC5(C)C(O)CC4(COC(=O)C(O)C(C)CCO1)C2(C)C31CO1 (stereo unspecified) | · | · | · | · | -97.9 | 0.126µM
CC1=CC[C@@H](COc2ccccc2)O[C@@]2(C1)C(=O)N(Cc1ccc(F)cc1)c1cccc(Br)c12 | · | · | · | · | · | –
Cc1ccc(OCC(=O)Nc2nonc2-c2ccc(C)c(C)c2)cc1C | – | – | – | – | – | –
O=C(CCS(=O)(=O)c1ccc(Br)s1)Nc1cc(C(F)(F)F)cc(C(F)(F)F)c1 | ? | – | ? | 13µM | -90 | ?
C[C@]12CC(O)C3C(CCC4=CC(=O)CC[C@@]43C)C1CCC2c1csc(-c2ccccc2)n1 (stereo partly specified) | – | · | – | – | -76 | ·
CC1O[C@@H](OC2CC[C@@]3(C=O)C4CC[C@]5(C)C(C6=CC(=O)OC6)CC[C@@]5(O)C4CC[C@]3(O)C2)C(O)C(O)C1O (stereo partly specified) | 0.045µM | · | – | 25µM | · | ·
CC(=O)c1ccc(NC(=O)c2cnn3c2NC(=C2CC2)C=C3C(F)F)cc1 | – | · | · | – | · | ·
Cc1ccc(-c2cc3nc(-c4ccccc4)cc(N)n3n2)cc1 | – | – | – | – | – | –
COc1ccccc1CN1CCCC(n2cc(C(=O)N3CCCCC3)nn2)C1 (stereo unspecified) | – | · | – | – | · | ·
O=C(c1cc(-c2ccc(Cl)cc2)on1)N1CCOCC1 | · | 9.2µM | – | · | – | ?
Cc1cccc(N2CCN(CCNC(=O)C3COc4ccccc4C3)CC2)c1C (stereo unspecified) | – | – | – | – | – | ·
CC(=O)c1cccc(Nc2cc(C)nc3nc(-c4ccccc4C)nn23)c1 | – | – | – | – | – | –

Screens deposited in PubChem BioAssay by National Center for Advancing Translational Sciences (NCATS).
